Results as given in PubChem BioAssay (EPA / NIEHS).
Results filed as inconclusive are left out. Calls of active or inactive are those of the source. How the source made its calls, unless noted: active means hit-call score of the fitted dose curve at least 0.9, where 1 is the maximum; inconclusive means response in the unintended direction; inactive means score below 0.9.

How the values were obtained:
[1] = ATG_TAL_CIS: Attagene CIS-FACTORIAL HepG2 Assay for human TAL Basal Promoter (AID 2282966; active means hit-call score of the fitted dose curve at least 0.9, where 1 is the maximum; inactive means score below 0.9;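 further: background control endpoint measuring basal TAL promoter reporter mRNA not a specific factor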); details: HepG2 Attagene cis-factorial TAL promoter reporter; actives raise or lower the signal
How it was run: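 Steps: transfect HepG2 with multiple reporter transcription units; dose 24 h; isolate RNA, reverse-transcribe, PCR-amplify, label with 6-FAM, digest with HpaI; resolve by capillary electrophoresis. Bidirectional fitting against DMSO baseline.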

[2] = ATG_TGFb_CIS: Attagene CIS-FACTORIAL HepG2 Assay for human Transforming Growth Factor (TGF) (AID 2282967; active means hit-call score of the fitted dose curve at least 0.9, where 1 is the maximum; inactive means score below 0.9); details: HepG2 Attagene CIS TGFb reporter, mRNA transcription; actives raise or lower the signal
How it was run: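 After a 24-hour incubation with compound, transfected HepG2 cells were lysed for RNA; reporter cDNA was amplified, fluorescently end-labeled and separated by CE. DMSO served as baseline for bidirectional fits.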

[3] = ATG_VDRE_CIS: Attagene CIS-FACTORIAL HepG2 Assay for human Vitamin D Receptor Element (VDRE) (AID 2282968; active means hit-call score of the fitted dose curve at least 0.9, where 1 is the maximum; inactive means score below 0.9); details: HepG2 VDRE cis-reporter transcription, actives raise or lower the signal
How it was run: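 Reporter mRNA induction, quantified by capillary electrophoresis of fluorescently labelled RT-PCR products, was read 24 h after dosing HepG2 cells carrying transiently transfected cis-regulated reporter units; gain or loss relative to DMSO.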

[4] = target: Estrogen receptor (Homo sapiens) (UniProt P03372); assay: ATG_ERa_TRANS: Attagene TRANS-FACTORIAL HepG2 Assay for human Estrogen Receptor alpha (ERa) (AID 2282970); details: HepG2 Attagene TRANS ERa GAL4 reporter, mRNA
How it was run: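 Multiplexed cell-based reporter format in HepG2: chimeric ERa-Gal4 protein drives GAL4-UAS reporter transcription. Fluorescent reporter mRNA quantified by capillary electrophoresis 24 hours after dosing; endpoint fitted as signal gain against DMSO.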

[5] = target: Steroid hormone receptor ERR1 (Homo sapiens) (UniProt P11474); assay: ATG_ERRa_TRANS: Attagene TRANS-FACTORIAL HepG2 Assay for human Estrogen-Related Receptor alpha (ERRa) (AID 2282971); details: HepG2 Attagene TRANS reporter, ERRa transactivation
How it was run: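 Signal gain relative to DMSO for an ERRa-Gal4 chimeric receptor, read as reporter mRNA by RT-PCR/capillary electrophoresis. Human HepG2 liver cells, transient multiplex reporter transfection, 24 h chemical exposure.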

[6] = target: X-box-binding protein 1 (Homo sapiens) (UniProt P17861); assay: ATG_Xbp1_CIS: Attagene CIS-FACTORIAL HepG2 Assay for human X-box Binding Protein 1 (XBP1) (AID 2282972; active means hit-call score of the fitted dose curve at least 0.9, where 1 is the maximum; inactive means score below 0.9); details: HepG2 XBP1 cis-element reporter, Attagene multiplex; actives raise or lower the signal
How it was run: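 Fluorescence-labelled cDNA fragments from reporter transcripts, separated by capillary electrophoresis, give the signal. Source: HepG2 cells transfected with promoter-driven reporter units, harvested 24 h post-dose. DMSO served as reference for bidirectional curve fitting.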

[7] = ATG_M_19_TRANS: Attagene TRANS-FACTORIAL HepG2 Assay for M19 Transcription Factor (Internal Marker) (AID 2282974); details: HepG2 Attagene TRANS-FACTORIAL M19 internal marker reporter
How it was run: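 HepG2 transiently transfected with GAL4-UAS multiplex reporter constructs, exposed 24 h; reporter RNA quantified by RT-PCR, 6-FAM labeling, HpaI digestion and capillary electrophoresis; internal background marker fitted upward versus DMSO.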

[8] = target: Oxysterols receptor LXR-alpha (Homo sapiens) (UniProt Q13133); assay: ATG_LXRa_TRANS: Attagene TRANS-FACTORIAL HepG2 Assay for human Liver X Receptor alpha (LXRa) (AID 2282980); details: HepG2 Attagene TRANS reporter, LXRa transactivation
How it was run: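 In this multiplexed TRANS system, compounds act on HepG2 cells carrying GAL4-UAS reporter units and a receptor-GAL4 fusion for 24 h. Induced reporter RNA is amplified, fluorescently labelled and sized by capillary electrophoresis, with DMSO as baseline.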

[9] = target: Hepatocyte nuclear factor 4-alpha (Homo sapiens) (UniProt P41235); assay: ATG_HNF4a_TRANS: Attagene TRANS-FACTORIAL HepG2 Assay for human Hepatocyte Nuclear Factor 4 alpha (HNF4a) (AID 2282982); details: HepG2 HNF4a transactivation reporter, mRNA readout
How it was run: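 Readout is fluorescent reporter-transcript fragments resolved by capillary electrophoresis after RT-PCR from HepG2 cells dosed for 24 h. Cells carried transfected GAL4-UAS reporter constructs measuring exogenous NR-GAL4 chimera activity; DMSO served as baseline.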

[10] = target: Transcriptional activator Myb (Homo sapiens) (UniProt P10242); assay: ATG_Myb_CIS: Attagene CIS-FACTORIAL HepG2 Assay for human Myeloblastosis (Myb) Proto-Oncogene Transcription Factor (AID 2282986; active means hit-call score of the fitted dose curve at least 0.9, where 1 is the maximum; inactive means score below 0.9); details: HepG2 Attagene CIS-FACTORIAL Myb reporter transcription; actives raise or lower the signal
How it was run: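 Transiently transfected HepG2 cells carrying a multiplexed cis-promoter reporter set report endogenous Myb activity after 24 h compound exposure. Reporter mRNA is read by RT-PCR with capillary electrophoresis of fluorescent products, fitted bidirectionally against DMSO.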

[11] = target: Nuclear receptor subfamily 1 group I member 3 (Homo sapiens) (UniProt Q14994); assay: ATG_CAR_TRANS: Attagene TRANS-FACTORIAL HepG2 Assay for human Constitutive Androstane Receptor (CAR) (AID 2282969); details: HepG2 Attagene TRANS-FACTORIAL CAR reporter;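 further: activators raise reporter mRNA above DMSO so AC50 marks induction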
How it was run: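 Readout is reporter mRNA induction, quantified by fluorescent primer extension and capillary electrophoresis after RT-PCR. Cells were HepG2 transiently carrying chimeric NR-Gal4 constructs with GAL4-UAS reporters, treated for 24 h; activity scored upward from DMSO.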

[12] = ATG_GAL4_TRANS: Attagene TRANS-FACTORIAL HepG2 Assay for GAL4 (Internal Marker) (AID 2282976); details: HepG2 Attagene TRANS GAL4 internal marker reporter
How it was run: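 Liver HepG2 line bearing multiplexed GAL4-UAS reporter constructs; 24 h chemical treatment. Transcripts were quantified as fluorescent fragments on capillary electrophoresis after RT-PCR and HpaI cut, with activity fitted upward from DMSO.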

[13] = target: Oxysterols receptor LXR-beta (Homo sapiens) (UniProt P55055); assay: ATG_LXRb_TRANS: Attagene TRANS-FACTORIAL HepG2 Assay for human Liver X Receptor beta (LXRb) (AID 2282981); details: HepG2 Attagene TRANS GAL4-LXRb reporter, mRNA
How it was run: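 Transient transfection HepG2 (multiplexed RTUs, GAL4-UAS); NR-Gal4 chimera; 24 h exposure; RNA → RT-PCR → 6-FAM primer extension → HpaI → CE; increase vs DMSO.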

[14] = ATG_M_06_TRANS: Attagene TRANS-FACTORIAL HepG2 Assay for M06 Transcription Factor (Internal Marker) (AID 2282983); details: HepG2 Attagene TRANS M06 internal marker reporter;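 further: reporter transcript level by RT-PCR then capillary electrophoresis fluorescence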
How it was run: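 Internal-marker background readout from a multiplexed TRANS reporter system in HepG2; 24 h dosing; mRNA induction quantified by RT-PCR plus capillary electrophoresis fluorescence; DMSO as negative control and baseline.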

[15] = ATG_M_32_TRANS: Attagene TRANS-FACTORIAL HepG2 Assay for M32 Transcription Factor (Internal Marker) (AID 2282984); details: HepG2 Attagene TRANS M32 internal marker reporter;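 further: transcript level of a background control reporter unit measured by RT-PCR and capillary electrophoresis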
How it was run: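 Measures reporter mRNA induction in human HepG2 liver cells after 24 h chemical treatment. Transcripts from transiently transfected GAL4-UAS reporter units are amplified, fluorescently labelled and sized by capillary electrophoresis; gain of signal relative to DMSO.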

[16] = target: Nuclear respiratory factor 1 (Homo sapiens) (UniProt Q16656); assay: ATG_NRF1_CIS: Attagene CIS-FACTORIAL HepG2 Assay for human Nuclear Respiratory Factor 1 (NRF1) Orphan Gene (AID 2282987; active means hit-call score of the fitted dose curve at least 0.9, where 1 is the maximum; inactive means score below 0.9); details: HepG2 NRF1 cis-element reporter, Attagene multiplex; actives raise or lower the signal
How it was run: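 HepG2 cells transiently transfected with multiple cis-regulated reporter units, exposed 24 h. Reporter mRNAs measured by RT-PCR, fluorescent labelling, HpaI digestion and capillary electrophoresis; bidirectional fitting against DMSO.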

[17] = target: Glucocorticoid receptor (Homo sapiens) (UniProt P04150); assay: ATG_GR_TRANS: Attagene TRANS-FACTORIAL HepG2 Assay for human Glucocorticoid Receptor (GR) (AID 2282978); details: HepG2 Attagene TRANS GR reporter, mRNA transcription;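 further: activators score as hits since higher reporter transcript over DMSO is fitted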
How it was run: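 HepG2 cells transiently transfected with GAL4-UAS reporter units and exogenous GR-Gal4 chimera, dosed 24 h. Reporter mRNA by RT-PCR, FAM labeling, HpaI digest and capillary electrophoresis; gain-of-signal fit versus DMSO.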

[18] = target: Bile acid receptor (Homo sapiens) (UniProt Q96RI1); assay: ATG_FXR_TRANS: Attagene TRANS-FACTORIAL HepG2 Assay for Farnesoid X Receptor (FXR) (AID 2282979); details: HepG2 Attagene TRANS FXR-GAL4 reporter transcription;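 further: hits raise reporter mRNA above DMSO so AC50 marks FXR activation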
How it was run: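 After 24 h chemical treatment of transfected HepG2 cells, GAL4-UAS reporter transcripts driven by an exogenous FXR-GAL4 fusion were measured by RT-PCR and capillary electrophoresis. Increases over DMSO were fitted.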

[19] = target: Nuclear receptor subfamily 4 group A member 2 (Homo sapiens) (UniProt P43354); assay: ATG_NURR1_TRANS: Attagene TRANS-FACTORIAL HepG2 Assay for human Nuclear Receptor Related Protein 1 (NURR1) (AID 2282985); details: HepG2 Attagene TRANS reporter, mRNA readout
How it was run: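 Transient transfection of HepG2, human liver cells, with multiple GAL4-UAS reporter transcription units. Cells dosed 24 h, RNA isolated, reverse-transcribed, PCR-amplified, FAM-labelled, HpaI-digested, sized by capillary electrophoresis. DMSO served as negative control.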

Measured: outcome

Sequence of X-box-binding protein 1 (Homo sapiens) (P17861 whole entry, looked up, the tested form may be a part): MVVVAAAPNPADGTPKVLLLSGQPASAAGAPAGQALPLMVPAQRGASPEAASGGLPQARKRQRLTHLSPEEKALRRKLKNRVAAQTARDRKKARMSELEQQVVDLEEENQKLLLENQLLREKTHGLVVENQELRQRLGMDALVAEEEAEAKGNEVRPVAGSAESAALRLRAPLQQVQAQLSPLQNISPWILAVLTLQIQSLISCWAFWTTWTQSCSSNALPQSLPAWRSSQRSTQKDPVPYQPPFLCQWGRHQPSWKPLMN
Sequence of Oxysterols receptor LXR-beta (Homo sapiens) (P55055 whole entry, looked up, the tested form may be a part): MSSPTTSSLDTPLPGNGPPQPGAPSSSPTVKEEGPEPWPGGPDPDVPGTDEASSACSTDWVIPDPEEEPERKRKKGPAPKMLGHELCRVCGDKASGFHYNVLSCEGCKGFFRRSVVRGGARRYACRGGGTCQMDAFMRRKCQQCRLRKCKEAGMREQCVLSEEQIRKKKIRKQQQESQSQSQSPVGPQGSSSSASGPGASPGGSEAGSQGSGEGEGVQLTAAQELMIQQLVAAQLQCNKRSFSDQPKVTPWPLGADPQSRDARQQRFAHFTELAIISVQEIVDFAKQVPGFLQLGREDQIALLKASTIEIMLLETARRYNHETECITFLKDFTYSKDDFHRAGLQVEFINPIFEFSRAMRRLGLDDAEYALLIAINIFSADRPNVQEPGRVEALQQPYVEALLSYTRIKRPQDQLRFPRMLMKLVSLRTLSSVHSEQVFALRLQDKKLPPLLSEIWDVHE
Sequence of Nuclear receptor subfamily 1 group I member 3 (Homo sapiens) (Q14994 whole entry, looked up, the tested form may be a part): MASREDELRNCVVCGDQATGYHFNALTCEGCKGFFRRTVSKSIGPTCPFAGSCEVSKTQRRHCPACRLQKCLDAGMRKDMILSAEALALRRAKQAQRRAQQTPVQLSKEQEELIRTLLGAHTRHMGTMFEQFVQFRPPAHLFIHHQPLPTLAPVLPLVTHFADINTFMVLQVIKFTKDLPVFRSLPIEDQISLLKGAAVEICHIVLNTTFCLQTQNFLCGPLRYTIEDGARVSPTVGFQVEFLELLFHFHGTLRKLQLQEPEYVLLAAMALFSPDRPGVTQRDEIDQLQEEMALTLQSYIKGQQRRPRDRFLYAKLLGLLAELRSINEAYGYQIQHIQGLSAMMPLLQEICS
Sequence of Transcriptional activator Myb (Homo sapiens) (P10242 whole entry, looked up): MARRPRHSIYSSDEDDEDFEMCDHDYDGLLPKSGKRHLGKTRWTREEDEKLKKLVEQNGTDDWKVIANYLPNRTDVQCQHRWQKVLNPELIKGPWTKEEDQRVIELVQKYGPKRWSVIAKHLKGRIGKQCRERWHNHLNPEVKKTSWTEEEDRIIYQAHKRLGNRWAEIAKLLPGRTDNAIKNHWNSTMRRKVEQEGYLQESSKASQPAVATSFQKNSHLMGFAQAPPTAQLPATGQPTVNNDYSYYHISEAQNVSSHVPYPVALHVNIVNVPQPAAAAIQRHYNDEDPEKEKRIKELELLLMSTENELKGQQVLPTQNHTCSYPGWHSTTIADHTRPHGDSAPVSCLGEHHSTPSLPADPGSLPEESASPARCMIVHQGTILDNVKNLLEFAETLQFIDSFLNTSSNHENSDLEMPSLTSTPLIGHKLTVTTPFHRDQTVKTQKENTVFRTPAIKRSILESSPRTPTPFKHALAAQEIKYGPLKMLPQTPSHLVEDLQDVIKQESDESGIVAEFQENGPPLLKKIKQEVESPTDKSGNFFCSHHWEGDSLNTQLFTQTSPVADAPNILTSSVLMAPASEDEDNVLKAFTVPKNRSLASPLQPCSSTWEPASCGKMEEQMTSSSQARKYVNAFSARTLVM
Sequence of Oxysterols receptor LXR-alpha (Homo sapiens) (Q13133 whole entry, looked up, the tested form may be a part): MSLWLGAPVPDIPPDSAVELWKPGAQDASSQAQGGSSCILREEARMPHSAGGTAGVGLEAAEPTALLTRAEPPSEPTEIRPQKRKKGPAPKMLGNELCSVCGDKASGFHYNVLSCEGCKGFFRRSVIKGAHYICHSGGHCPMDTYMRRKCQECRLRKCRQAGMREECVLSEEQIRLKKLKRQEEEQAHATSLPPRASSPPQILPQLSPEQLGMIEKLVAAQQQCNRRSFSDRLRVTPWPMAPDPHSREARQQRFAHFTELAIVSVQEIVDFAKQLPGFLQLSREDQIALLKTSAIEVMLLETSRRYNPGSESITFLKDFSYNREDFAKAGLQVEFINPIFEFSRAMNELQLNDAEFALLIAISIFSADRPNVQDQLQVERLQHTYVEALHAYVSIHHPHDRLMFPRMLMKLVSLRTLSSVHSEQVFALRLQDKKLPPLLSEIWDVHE
Sequence of Nuclear respiratory factor 1 (Homo sapiens) (Q16656 whole entry, looked up): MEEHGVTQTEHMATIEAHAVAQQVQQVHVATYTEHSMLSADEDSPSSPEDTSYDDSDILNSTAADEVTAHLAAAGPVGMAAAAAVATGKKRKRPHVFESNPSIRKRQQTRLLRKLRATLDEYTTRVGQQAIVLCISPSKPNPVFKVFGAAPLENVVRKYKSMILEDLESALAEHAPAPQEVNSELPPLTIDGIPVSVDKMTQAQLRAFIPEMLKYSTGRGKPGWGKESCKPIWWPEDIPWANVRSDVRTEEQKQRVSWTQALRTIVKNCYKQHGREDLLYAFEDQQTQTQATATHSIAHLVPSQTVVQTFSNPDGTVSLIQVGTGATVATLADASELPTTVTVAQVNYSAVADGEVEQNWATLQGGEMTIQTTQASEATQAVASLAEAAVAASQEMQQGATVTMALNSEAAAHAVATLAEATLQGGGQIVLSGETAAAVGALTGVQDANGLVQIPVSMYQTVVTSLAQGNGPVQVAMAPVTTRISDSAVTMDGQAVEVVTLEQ
Sequence of Hepatocyte nuclear factor 4-alpha (Homo sapiens) (P41235 whole entry, looked up, the tested form may be a part): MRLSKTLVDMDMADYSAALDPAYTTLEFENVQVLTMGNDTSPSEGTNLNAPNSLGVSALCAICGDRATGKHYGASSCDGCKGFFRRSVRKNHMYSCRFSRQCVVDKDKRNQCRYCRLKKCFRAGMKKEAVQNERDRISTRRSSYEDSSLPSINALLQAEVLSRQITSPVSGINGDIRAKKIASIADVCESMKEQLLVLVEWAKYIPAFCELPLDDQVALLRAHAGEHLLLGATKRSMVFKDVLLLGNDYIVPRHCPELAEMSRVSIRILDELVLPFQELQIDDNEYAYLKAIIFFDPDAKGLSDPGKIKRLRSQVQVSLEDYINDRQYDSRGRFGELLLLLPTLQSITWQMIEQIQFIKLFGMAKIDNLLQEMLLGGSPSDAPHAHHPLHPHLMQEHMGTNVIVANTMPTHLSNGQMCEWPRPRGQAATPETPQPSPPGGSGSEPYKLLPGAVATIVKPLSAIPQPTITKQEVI
Sequence of Nuclear receptor subfamily 4 group A member 2 (Homo sapiens) (P43354 whole entry, looked up, the tested form may be a part): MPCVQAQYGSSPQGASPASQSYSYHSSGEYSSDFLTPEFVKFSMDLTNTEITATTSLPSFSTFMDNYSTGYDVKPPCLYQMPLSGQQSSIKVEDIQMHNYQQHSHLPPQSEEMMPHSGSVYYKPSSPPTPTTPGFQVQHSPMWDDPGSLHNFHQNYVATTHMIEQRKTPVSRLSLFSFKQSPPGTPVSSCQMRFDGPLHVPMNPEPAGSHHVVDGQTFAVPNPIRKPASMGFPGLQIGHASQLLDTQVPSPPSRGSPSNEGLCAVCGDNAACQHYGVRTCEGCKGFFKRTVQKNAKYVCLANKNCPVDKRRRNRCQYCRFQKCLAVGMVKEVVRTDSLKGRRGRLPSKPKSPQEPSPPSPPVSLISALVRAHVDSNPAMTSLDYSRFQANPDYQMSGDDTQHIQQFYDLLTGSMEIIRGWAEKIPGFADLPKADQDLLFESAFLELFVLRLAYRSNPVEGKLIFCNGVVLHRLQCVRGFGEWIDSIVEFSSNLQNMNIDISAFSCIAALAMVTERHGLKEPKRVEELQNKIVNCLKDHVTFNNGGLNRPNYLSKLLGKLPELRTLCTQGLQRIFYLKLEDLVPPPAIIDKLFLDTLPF
Sequence of Bile acid receptor (Homo sapiens) (Q96RI1 whole entry, looked up, the tested form may be a part): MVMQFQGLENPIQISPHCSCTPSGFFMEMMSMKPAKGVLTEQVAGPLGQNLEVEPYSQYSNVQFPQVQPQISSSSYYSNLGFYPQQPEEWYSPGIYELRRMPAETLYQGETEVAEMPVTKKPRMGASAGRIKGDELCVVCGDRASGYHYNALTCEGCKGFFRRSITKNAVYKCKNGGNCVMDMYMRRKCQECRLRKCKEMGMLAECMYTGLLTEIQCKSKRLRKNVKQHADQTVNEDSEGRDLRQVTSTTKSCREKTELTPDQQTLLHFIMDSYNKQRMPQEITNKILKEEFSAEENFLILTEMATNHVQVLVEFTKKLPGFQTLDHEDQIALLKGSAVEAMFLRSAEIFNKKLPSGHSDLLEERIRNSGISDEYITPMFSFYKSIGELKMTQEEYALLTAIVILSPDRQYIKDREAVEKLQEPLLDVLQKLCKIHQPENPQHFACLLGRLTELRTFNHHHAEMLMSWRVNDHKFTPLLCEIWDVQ
Sequence of Estrogen receptor (Homo sapiens) (P03372 whole entry, looked up, the tested form may be a part): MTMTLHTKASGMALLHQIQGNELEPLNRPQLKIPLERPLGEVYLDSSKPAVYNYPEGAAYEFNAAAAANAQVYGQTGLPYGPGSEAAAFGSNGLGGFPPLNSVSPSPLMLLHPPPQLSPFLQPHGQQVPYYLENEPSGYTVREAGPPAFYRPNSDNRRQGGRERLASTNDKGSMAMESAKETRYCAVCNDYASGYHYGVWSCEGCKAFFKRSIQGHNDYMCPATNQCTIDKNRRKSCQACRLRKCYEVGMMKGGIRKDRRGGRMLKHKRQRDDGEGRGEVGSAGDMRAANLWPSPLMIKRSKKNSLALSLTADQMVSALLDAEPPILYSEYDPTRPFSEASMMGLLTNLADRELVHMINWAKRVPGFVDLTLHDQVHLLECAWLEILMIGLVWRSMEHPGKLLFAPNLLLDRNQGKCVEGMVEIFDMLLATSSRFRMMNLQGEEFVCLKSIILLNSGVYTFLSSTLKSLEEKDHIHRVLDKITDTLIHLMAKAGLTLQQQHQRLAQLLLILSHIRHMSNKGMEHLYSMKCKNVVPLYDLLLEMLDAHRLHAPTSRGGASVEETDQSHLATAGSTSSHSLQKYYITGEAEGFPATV

CC(C)(C)c1n[nH]c(=S)n(N)c1=O
inactive: [1] | [2] | [3] | [4] | [5] | [6] | [7] | [8] | [9] | [10]

C=COCCOCCOCCOC=C
not listed: [4] | [5] | [7] | [8] | [17] | [18] | [19]
inactive: all other assays above

CCCC(=O)c1cc(O)c(O)cc1O
not listed: [5] | [9] | [11] | [15]
inactive: all other assays above

CC(CC(C)(C)C)CC(C)(C)CC(C)(C)C (stereo not drawn)
not listed: [4] | [5] | [7] | [8] | [12]
inactive: all other assays above

OCC(CO)(CO)COCC(CO)(CO)CO
not listed: [4] | [5] | [7] | [13] | [17] | [18] | [19]
inactive: all other assays above
